The record followed here is the OligoGym collection.

Some targets named below: CD86; CD58; CD48; CDC23; CHCHD8; CHI3L1; CHST7; CHRNE; CHSY1.
Common to all, as to test: pooled miR-30 sensor sort-seq; sequence = guide strand
What all share (settings): shRNA
Also: reference of the scale not given here.

TATACTTGGAATGAACACTGTC: the sensor-assay potency score (higher = more potent) with CD86 was 1.09.
In the experiment with CD58, TAAAAGATGAGAAAGCTCTGAA gave a sensor-assay potency score (higher = more potent) of 0.844.
As for TATACAGCACAATACATGTTGT, the sensor-assay potency score (higher = more potent) in the experiment with CD58 was -0.688.
Sequence TTACAAAAGTATCTACATCATC showed a sensor-assay potency score (higher = more potent) in the experiment with CD58 of -0.687.
ATTATCTTGAGATTTCTGCATA came in with a sensor-assay potency score (higher = more potent) with CD86 of -0.445.
In the experiment with CD58, TACATGTTGTAATTACTGCTAA yielded a sensor-assay potency score (higher = more potent) of -0.161.
TAATGCTCTGGTATCATGCATT: in the experiment with CD58, the sensor-assay potency score (higher = more potent) was -0.599.
The same measure, in the same setting: then TTAAAATATATACTGGTTGAGT, with -0.467; and TAAAATAATTTAGTTATGCTGT, with -0.222.
In the experiment with CD48, TTGCTGCTCACAGAATTGCTGA showed a sensor-assay potency score (higher = more potent) of -0.332.
In the case of TTATATTAGAAATTGGTACTAT, the sensor-assay potency score (higher = more potent) in the experiment with CD86 worked out at 0.249.
For TGATCTTCCATTCTTGCTCATT, the sensor-assay potency score (higher = more potent) with CD48 was -1.23.
On to TTGGATTCAAAGTACTTAGATT, for which, in the experiment with CD48, the sensor-assay potency score (higher = more potent) is -1.05.
For the sequence TTTTCTCTTTTCTTGGTCTGTT, the sensor-assay potency score (higher = more potent) in the experiment with CD86 is -0.104.
The sequence TACAGCACAATACATGTTGTAA returned a sensor-assay potency score (higher = more potent) with CD58 of -0.704.
As to TTGCTCCATAGGACAATCCCAT, the sensor-assay potency score (higher = more potent) with CD58 was -1.06.
In the experiment with CD58, TTGTGGAAGATCATTTTCCATC had a sensor-assay potency score (higher = more potent) of -1.11.
In the experiment with CD48, TGTAGTTTACAGACTCGCCAGG showed a sensor-assay potency score (higher = more potent) of -0.895.
TATAAGTGCATATCTGTGTCTT: in the experiment with CD58, the sensor-assay potency score (higher = more potent) turned out to be 0.724.
In the experiment with CD58, TTATCCTTTTGTTTTTTCCATA displayed a sensor-assay potency score (higher = more potent) of -1.18.
Still for that read-out and setting: to TTCATATACAGCACAATACATG belongs -1.42.
TGATACATTGATACAAGCCCTT: in the experiment with CD86, the sensor-assay potency score (higher = more potent) was -0.31.
As for TTTCATACTCATCTTCATCTGA, in the experiment with CD58, the sensor-assay potency score (higher = more potent) was 0.555.
Still for that read-out and setting: then TTCTTCTTAAAGCAGCTGCTTC, with -0.594; and TTTAAAGGCACATTGCTTGGTA, with 0.706.
As for TCAATTTTGATGACAGGCTTGG, the sensor-assay potency score (higher = more potent) with CD48 was found to be 0.186.
For TTGAGTGGAGAAACTCTGCGTG, the sensor-assay potency score (higher = more potent) with CDC23 was 0.52.
For TTCCTCTATAATCTTGCTGGGT, the sensor-assay potency score (higher = more potent) with CHCHD8 is -1.07.
Take TATATTGGCAAAGCTGTAGATG: the sensor-assay potency score (higher = more potent) in the experiment with CHI3L1 was -1.02.
With TTGCTTTTGACGCTTTCCTGGT, the sensor-assay potency score (higher = more potent) in the experiment with CHI3L1 was -0.698.
In turn, AACAGCAGCGCGAACTTGCAGT showed a sensor-assay potency score (higher = more potent) with CHST7 of -0.918.
The sequence TAGATGTGCTGCTTCTCGCGAG displayed a sensor-assay potency score (higher = more potent) with CHST7 of -0.296.
With ATACAAGTAGAAAACGTCCGGG, in the experiment with CHST7, the sensor-assay potency score (higher = more potent) worked out at 0.117.
With TAGATGACGTCAGTCTCCCCTG, the sensor-assay potency score (higher = more potent) in the experiment with CHRNE was -0.628.
In turn, TTGTGCTCACTCTTCGACCCAG yielded a sensor-assay potency score (higher = more potent) with CHSY1 of -0.424.
As for TTGCCGTCGTTGTCTACGGCAA, the sensor-assay potency score (higher = more potent) with CHRNE is -1.16.
Regarding TTCCAGCACAATCTCTGGCAGC, in the experiment with CHRNE, the sensor-assay potency score (higher = more potent) was -0.813.
Consider TCCTTGATGACCACCACCGGGT, for which the sensor-assay potency score (higher = more potent) in the experiment with CHST7 was -1.07.
Consider TTTATCTTTGGGTTCTTTGTGC, for which the sensor-assay potency score (higher = more potent) in the experiment with CHSY1 was determined as 0.332.
Still for that read-out and setting: to TTGCTCGACATCGCTGAAGGAA belongs -0.494.
As for TTCAGTATCAGCTCCTCCGCGC, in the experiment with CHRNE, the sensor-assay potency score (higher = more potent) is -0.412.
Sequence TAAATCTCACAAACATGTCGAA showed a sensor-assay potency score (higher = more potent) with CHSY1 of -0.309.
For TTTTACTGTAACTTGGATCATT, the sensor-assay potency score (higher = more potent) with CHSY1 is -0.393.
The sequence TAGTGGTGAGAGTCTCCTCTTT registered a sensor-assay potency score (higher = more potent) with CHRNE of -0.541.
Sequence TTTTCGTCCAGACACCTGCTGG gave a sensor-assay potency score (higher = more potent) in the experiment with CHST7 of -1.07.
With ATGACGAAAATAAGGAACCTGC, the sensor-assay potency score (higher = more potent) with CHRNE was -1.05.
In the experiment with CHRNE, TATACCCCCAAAGTCGTCCTTG gave a sensor-assay potency score (higher = more potent) of -0.579.
With TTTCCCACTATAAACAATCTTT, the sensor-assay potency score (higher = more potent) with CHSY1 is -0.597.
Regarding TTTTCCAGCACAATCTCTGGCA, the sensor-assay potency score (higher = more potent) with CHRNE is -0.449.
The sequence TTGCTTTCTGTCAGTACTGTAG had a sensor-assay potency score (higher = more potent) with CHRNE of -0.702.
For TTGAAGTCAATGATGCGCCCTC, in the experiment with CHSY1, the sensor-assay potency score (higher = more potent) was -0.291.
Still for that read-out and setting: then TTAACAATCACAACAGAACATT, with -1.42.
In the experiment with CHRNE, TCAAACACGAGCTCGCTCCGTG gave a sensor-assay potency score (higher = more potent) of -0.0514.
TCGATCTTGTTGATGGTCTTGC had a sensor-assay potency score (higher = more potent) in the experiment with CHRNE of 0.161.
For TTTTGCTGAAAGTCTGCTGTAA, in the experiment with CHSY1, the sensor-assay potency score (higher = more potent) was -0.0624.
Sequence TCTTGTTGATGGTCTTGCCGTC registered a sensor-assay potency score (higher = more potent) with CHRNE of 0.0404.
TACCAAATCACATCTCTTCTTT: the sensor-assay potency score (higher = more potent) with CHST7 was -0.0966.
In turn, TTACTGGAAACTTCATCTCAAC came in with a sensor-assay potency score (higher = more potent) with CHST7 of -1.13.
TTGGTAGCAAGTCAAGTCCCAG: the sensor-assay potency score (higher = more potent) with CHST7 is -1.13.
The same measure, in the same setting: to TAAATATCCACATTGCACTGTC belongs 0.728.
